Results published in the supplement of paper PMC11732987, “Enantioselective OTUD7B fragment discovery through chemoproteomics screening and high-throughput optimisation” (Communications Chemistry, 2025).

What was measured:
Experiment in all cases: log2 ratio of Biotin-Ahx-Ub-VS probe labelling (fragment/DMSO); higher = less target engagement (more negative = stronger competition), active = hit call of the paper (q ≤ 0.05, log2 ratio ≤ -1)
Conditions in all cases: compound concentration: 200 uM; treatment time: 3 h
USP42 = molecular target: T1, USP42 (UniProt Q9H9J4)
T1 sequence (whole entry): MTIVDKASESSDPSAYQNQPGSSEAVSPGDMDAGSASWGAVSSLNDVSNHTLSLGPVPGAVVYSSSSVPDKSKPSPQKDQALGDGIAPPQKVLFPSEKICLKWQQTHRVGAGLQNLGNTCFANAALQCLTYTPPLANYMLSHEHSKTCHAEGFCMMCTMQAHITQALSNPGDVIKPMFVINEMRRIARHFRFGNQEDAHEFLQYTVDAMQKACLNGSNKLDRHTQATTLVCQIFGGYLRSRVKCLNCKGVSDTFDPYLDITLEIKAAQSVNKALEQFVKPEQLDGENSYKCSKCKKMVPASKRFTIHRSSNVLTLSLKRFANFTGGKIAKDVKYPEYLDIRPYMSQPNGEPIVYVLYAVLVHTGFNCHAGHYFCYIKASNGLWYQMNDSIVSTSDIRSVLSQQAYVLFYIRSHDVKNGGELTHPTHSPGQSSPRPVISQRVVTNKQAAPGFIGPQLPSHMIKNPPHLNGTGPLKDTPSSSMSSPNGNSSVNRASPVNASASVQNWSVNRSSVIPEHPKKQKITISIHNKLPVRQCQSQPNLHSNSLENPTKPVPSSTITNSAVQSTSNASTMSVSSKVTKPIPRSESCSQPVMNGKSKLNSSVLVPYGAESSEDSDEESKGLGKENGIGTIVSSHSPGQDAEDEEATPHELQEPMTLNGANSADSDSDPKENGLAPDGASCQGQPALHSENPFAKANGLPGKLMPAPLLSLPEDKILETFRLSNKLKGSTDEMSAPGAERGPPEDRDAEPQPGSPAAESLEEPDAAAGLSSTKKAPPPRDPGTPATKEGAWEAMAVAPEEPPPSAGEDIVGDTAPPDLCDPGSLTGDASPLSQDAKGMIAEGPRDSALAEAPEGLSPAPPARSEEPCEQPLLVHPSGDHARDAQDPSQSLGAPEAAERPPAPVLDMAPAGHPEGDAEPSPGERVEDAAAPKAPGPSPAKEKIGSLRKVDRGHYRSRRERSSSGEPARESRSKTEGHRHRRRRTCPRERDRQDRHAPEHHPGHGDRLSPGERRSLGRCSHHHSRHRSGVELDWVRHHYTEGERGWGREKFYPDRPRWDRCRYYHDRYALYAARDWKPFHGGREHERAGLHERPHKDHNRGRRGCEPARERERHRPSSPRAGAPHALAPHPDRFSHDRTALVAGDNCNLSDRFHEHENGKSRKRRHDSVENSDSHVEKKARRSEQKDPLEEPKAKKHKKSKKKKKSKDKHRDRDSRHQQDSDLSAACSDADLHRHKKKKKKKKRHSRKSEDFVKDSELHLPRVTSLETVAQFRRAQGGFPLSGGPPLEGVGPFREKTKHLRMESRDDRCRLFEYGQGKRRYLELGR
Procedure, shortened: (§1)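 HEK293T lysate (495 µg per sample, in Tris/CHAPS/IGEPAL buffer with protease inhibitors) was exposed in triplicate for 3 h to fragment at 200 µM or to vehicle, then to Biotin-Ahx-Ub-VS at 0.5 µM final for 1 h. Labelled DUBs were enriched on NeutrAvidin, digested with LysC and trypsin, and analysed by diaPASEF LC-MS/MS. Spectronaut label-free quantities were normalised to the global median, and values are average log2 ratios of fragment over vehicle from an unpaired t-test. Only proteins with ≥2 unique peptides were used.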

USP46 = USP46 (UniProt P62068)
Procedure, shortened: as §1

USP47 = molecular target: T2, USP47 (UniProt Q96K76)
T2 sequence (whole entry): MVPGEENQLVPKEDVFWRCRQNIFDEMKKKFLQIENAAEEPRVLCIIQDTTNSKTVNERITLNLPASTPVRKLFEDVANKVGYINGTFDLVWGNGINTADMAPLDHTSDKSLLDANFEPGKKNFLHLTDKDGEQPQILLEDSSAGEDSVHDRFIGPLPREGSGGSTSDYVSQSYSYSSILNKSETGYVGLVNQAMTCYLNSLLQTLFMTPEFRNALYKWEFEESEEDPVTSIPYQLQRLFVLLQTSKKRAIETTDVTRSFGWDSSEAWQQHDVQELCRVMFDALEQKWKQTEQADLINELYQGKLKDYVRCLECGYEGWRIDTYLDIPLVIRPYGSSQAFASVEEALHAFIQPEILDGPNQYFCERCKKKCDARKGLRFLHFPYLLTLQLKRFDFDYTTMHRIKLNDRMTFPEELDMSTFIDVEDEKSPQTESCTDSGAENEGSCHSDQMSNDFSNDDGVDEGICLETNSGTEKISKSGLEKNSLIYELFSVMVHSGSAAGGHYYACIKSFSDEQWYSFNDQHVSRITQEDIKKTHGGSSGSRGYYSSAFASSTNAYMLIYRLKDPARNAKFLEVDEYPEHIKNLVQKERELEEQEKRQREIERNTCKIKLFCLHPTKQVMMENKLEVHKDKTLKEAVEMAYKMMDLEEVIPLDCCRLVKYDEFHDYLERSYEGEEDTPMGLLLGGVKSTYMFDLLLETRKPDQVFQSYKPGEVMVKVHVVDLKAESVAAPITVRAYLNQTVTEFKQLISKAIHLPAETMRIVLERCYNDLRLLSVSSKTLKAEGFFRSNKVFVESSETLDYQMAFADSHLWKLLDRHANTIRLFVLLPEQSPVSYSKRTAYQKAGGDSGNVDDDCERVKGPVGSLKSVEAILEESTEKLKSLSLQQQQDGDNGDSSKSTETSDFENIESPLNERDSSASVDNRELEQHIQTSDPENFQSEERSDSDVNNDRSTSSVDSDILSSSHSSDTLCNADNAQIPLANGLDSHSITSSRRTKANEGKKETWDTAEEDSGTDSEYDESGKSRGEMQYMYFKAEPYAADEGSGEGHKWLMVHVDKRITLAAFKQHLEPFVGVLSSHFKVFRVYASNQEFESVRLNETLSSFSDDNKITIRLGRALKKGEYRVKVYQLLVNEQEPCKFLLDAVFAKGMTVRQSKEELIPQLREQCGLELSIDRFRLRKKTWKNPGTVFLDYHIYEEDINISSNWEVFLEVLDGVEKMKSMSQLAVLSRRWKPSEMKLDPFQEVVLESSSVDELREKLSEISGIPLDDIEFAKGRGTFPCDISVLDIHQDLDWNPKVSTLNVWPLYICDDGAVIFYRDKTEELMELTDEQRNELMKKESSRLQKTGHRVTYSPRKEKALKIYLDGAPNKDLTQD
Procedure, shortened: as §1

USP48 = molecular target: T3, USP48 (UniProt Q86UV5)
T3 sequence (whole entry): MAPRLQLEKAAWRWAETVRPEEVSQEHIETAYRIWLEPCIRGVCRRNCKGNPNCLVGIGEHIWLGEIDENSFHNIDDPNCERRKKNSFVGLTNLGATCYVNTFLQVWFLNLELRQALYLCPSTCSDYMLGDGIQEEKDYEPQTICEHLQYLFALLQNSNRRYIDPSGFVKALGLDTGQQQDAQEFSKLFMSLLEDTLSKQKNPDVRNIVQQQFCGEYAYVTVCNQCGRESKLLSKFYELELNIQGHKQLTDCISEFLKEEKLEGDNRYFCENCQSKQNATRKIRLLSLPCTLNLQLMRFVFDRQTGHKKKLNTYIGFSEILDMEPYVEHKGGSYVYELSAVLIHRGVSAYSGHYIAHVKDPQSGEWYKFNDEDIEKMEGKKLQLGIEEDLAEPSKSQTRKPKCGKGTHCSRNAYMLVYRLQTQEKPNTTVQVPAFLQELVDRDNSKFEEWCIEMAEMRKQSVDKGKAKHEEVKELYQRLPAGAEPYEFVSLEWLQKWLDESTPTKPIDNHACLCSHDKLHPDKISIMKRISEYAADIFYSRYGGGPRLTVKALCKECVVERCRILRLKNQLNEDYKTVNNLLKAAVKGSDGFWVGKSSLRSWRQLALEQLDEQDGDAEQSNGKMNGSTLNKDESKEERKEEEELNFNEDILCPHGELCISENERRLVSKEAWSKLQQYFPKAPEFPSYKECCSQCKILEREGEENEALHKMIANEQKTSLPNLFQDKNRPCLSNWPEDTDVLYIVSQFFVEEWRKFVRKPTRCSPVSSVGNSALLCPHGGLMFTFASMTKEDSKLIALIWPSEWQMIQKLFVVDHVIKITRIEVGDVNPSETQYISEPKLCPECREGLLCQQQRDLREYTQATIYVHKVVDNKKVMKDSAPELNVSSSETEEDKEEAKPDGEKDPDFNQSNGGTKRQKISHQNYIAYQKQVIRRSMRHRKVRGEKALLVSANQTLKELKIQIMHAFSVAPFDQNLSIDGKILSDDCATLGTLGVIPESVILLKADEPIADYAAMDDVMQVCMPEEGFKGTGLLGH
Procedure, shortened: as §1

USP5 = molecular target: T4, USP5 (UniProt P45974)
T4 sequence (whole entry): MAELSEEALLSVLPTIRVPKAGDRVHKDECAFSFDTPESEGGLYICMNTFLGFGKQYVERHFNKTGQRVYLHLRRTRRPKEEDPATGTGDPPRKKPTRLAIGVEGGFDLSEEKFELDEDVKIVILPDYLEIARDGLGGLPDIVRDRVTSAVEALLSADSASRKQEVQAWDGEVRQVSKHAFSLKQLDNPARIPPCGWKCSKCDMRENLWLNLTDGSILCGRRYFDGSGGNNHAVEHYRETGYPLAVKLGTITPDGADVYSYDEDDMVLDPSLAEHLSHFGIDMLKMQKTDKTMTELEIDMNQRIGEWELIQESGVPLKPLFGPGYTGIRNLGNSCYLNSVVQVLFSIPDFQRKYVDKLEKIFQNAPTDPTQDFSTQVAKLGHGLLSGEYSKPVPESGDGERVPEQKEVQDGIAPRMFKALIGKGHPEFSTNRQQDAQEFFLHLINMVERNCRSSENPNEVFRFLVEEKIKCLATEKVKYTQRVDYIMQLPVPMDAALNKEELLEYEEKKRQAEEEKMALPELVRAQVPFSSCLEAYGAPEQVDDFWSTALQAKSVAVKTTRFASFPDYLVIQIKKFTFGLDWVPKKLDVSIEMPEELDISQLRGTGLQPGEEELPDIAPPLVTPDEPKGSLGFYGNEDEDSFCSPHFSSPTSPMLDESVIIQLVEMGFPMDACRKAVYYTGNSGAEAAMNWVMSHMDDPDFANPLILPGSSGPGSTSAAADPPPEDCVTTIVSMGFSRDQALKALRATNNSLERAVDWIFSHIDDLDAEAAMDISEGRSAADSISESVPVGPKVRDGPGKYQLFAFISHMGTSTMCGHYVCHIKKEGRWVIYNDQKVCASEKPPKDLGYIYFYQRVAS
Procedure, shortened: as §1

USP54 = USP54 (UniProt Q70EL1)
Procedure, shortened: as §1

USP7 = USP7 (UniProt Q93009)
Procedure, shortened: as §1

USP8 = molecular target: T5, USP8 (UniProt P40818)
T5 sequence (whole entry): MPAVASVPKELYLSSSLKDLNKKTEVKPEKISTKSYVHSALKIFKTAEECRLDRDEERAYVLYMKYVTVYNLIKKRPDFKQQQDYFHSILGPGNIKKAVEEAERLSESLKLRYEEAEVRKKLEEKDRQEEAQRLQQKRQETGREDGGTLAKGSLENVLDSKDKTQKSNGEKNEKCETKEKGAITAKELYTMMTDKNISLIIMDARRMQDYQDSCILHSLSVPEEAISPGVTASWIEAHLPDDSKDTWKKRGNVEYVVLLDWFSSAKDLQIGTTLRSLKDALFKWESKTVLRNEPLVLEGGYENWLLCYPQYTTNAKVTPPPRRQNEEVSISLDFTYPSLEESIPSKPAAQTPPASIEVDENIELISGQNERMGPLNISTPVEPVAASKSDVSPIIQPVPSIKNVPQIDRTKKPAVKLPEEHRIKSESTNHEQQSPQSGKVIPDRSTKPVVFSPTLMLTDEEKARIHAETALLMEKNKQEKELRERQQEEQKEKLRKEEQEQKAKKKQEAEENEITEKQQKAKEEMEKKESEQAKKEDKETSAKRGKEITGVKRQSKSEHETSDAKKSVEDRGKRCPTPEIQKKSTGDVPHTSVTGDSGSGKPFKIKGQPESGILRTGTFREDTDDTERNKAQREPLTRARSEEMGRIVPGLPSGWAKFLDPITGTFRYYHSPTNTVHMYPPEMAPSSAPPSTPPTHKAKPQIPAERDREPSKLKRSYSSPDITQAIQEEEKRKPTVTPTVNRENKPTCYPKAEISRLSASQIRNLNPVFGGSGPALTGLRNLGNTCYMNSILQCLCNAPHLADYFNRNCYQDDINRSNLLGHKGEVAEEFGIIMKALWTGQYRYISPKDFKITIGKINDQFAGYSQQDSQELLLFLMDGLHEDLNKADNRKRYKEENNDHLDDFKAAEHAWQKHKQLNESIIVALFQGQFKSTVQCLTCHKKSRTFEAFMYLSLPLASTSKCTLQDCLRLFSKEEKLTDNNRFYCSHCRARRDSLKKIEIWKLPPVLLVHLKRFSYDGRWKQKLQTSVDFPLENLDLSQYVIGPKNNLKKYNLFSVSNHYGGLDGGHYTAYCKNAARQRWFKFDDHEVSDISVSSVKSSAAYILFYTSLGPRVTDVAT
Procedure, shortened: as §1

USP9X = USP9X (UniProt Q93008)
Procedure, shortened: as §1

UniProt O00487 = molecular target: UniProt O00487
Procedure, shortened: as §1

Measured: log2 ratio of Biotin-Ahx-Ub-VS probe labelling

USP54, sequence (Q70EL1 whole entry): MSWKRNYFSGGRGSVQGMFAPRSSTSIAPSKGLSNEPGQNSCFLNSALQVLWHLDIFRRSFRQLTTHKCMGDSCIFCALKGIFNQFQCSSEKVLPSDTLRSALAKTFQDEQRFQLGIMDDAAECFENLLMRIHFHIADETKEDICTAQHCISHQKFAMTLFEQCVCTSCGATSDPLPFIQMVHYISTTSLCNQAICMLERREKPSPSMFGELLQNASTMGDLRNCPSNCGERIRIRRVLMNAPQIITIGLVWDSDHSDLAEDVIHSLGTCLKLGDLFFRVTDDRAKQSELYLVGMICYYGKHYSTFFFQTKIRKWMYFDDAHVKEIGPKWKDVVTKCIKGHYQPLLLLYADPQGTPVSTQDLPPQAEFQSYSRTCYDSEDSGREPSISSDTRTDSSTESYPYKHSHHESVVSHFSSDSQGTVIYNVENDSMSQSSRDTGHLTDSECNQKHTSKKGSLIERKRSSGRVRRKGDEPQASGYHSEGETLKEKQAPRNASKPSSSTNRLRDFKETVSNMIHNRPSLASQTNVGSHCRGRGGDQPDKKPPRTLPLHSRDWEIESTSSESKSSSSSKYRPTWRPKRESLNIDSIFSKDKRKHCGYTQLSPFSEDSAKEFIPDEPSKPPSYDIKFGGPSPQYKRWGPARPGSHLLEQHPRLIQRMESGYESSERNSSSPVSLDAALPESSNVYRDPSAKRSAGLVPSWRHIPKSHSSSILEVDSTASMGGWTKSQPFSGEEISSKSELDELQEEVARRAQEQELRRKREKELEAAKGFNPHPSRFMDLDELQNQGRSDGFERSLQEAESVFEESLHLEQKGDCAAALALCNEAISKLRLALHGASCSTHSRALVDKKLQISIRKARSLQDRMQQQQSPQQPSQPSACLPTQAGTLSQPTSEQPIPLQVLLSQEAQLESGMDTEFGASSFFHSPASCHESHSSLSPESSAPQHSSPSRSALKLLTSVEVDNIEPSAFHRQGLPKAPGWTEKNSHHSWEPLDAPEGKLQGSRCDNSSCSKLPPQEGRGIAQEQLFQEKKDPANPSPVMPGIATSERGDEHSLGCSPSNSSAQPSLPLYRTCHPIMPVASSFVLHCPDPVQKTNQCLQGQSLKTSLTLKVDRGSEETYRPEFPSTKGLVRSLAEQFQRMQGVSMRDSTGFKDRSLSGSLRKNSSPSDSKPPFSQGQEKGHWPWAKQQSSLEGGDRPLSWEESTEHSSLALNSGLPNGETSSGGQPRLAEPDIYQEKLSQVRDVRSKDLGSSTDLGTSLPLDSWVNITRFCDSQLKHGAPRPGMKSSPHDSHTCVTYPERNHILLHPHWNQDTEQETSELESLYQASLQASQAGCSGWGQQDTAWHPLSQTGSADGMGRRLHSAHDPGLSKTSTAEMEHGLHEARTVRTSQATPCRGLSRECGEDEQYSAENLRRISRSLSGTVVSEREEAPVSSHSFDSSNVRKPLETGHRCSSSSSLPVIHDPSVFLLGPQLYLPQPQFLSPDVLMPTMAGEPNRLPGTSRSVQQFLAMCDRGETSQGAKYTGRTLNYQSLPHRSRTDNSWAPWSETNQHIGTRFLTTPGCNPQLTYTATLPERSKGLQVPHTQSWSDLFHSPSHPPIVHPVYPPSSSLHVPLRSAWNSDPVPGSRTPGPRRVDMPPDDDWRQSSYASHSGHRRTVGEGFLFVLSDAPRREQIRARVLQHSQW
USP46, sequence (P62068 whole entry): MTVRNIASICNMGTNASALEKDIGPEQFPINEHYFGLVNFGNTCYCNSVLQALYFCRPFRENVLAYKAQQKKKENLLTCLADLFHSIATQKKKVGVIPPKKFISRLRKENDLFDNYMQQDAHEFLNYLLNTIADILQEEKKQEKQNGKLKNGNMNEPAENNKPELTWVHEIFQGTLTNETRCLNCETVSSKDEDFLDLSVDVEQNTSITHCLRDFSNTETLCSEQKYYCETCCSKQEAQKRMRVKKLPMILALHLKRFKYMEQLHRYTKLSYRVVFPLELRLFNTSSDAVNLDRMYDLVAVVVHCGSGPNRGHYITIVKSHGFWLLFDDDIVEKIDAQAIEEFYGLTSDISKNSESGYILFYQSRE
UniProt O00487, sequence (O00487 whole entry): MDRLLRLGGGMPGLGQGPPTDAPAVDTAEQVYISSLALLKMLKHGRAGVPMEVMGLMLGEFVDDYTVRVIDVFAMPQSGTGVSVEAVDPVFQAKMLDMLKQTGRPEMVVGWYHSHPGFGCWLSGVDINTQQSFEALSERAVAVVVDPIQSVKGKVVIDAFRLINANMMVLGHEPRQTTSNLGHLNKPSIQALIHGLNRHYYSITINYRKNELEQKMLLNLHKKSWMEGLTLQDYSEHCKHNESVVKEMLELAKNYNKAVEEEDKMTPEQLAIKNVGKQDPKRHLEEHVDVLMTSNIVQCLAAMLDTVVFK
USP9X, sequence (Q93008 whole entry): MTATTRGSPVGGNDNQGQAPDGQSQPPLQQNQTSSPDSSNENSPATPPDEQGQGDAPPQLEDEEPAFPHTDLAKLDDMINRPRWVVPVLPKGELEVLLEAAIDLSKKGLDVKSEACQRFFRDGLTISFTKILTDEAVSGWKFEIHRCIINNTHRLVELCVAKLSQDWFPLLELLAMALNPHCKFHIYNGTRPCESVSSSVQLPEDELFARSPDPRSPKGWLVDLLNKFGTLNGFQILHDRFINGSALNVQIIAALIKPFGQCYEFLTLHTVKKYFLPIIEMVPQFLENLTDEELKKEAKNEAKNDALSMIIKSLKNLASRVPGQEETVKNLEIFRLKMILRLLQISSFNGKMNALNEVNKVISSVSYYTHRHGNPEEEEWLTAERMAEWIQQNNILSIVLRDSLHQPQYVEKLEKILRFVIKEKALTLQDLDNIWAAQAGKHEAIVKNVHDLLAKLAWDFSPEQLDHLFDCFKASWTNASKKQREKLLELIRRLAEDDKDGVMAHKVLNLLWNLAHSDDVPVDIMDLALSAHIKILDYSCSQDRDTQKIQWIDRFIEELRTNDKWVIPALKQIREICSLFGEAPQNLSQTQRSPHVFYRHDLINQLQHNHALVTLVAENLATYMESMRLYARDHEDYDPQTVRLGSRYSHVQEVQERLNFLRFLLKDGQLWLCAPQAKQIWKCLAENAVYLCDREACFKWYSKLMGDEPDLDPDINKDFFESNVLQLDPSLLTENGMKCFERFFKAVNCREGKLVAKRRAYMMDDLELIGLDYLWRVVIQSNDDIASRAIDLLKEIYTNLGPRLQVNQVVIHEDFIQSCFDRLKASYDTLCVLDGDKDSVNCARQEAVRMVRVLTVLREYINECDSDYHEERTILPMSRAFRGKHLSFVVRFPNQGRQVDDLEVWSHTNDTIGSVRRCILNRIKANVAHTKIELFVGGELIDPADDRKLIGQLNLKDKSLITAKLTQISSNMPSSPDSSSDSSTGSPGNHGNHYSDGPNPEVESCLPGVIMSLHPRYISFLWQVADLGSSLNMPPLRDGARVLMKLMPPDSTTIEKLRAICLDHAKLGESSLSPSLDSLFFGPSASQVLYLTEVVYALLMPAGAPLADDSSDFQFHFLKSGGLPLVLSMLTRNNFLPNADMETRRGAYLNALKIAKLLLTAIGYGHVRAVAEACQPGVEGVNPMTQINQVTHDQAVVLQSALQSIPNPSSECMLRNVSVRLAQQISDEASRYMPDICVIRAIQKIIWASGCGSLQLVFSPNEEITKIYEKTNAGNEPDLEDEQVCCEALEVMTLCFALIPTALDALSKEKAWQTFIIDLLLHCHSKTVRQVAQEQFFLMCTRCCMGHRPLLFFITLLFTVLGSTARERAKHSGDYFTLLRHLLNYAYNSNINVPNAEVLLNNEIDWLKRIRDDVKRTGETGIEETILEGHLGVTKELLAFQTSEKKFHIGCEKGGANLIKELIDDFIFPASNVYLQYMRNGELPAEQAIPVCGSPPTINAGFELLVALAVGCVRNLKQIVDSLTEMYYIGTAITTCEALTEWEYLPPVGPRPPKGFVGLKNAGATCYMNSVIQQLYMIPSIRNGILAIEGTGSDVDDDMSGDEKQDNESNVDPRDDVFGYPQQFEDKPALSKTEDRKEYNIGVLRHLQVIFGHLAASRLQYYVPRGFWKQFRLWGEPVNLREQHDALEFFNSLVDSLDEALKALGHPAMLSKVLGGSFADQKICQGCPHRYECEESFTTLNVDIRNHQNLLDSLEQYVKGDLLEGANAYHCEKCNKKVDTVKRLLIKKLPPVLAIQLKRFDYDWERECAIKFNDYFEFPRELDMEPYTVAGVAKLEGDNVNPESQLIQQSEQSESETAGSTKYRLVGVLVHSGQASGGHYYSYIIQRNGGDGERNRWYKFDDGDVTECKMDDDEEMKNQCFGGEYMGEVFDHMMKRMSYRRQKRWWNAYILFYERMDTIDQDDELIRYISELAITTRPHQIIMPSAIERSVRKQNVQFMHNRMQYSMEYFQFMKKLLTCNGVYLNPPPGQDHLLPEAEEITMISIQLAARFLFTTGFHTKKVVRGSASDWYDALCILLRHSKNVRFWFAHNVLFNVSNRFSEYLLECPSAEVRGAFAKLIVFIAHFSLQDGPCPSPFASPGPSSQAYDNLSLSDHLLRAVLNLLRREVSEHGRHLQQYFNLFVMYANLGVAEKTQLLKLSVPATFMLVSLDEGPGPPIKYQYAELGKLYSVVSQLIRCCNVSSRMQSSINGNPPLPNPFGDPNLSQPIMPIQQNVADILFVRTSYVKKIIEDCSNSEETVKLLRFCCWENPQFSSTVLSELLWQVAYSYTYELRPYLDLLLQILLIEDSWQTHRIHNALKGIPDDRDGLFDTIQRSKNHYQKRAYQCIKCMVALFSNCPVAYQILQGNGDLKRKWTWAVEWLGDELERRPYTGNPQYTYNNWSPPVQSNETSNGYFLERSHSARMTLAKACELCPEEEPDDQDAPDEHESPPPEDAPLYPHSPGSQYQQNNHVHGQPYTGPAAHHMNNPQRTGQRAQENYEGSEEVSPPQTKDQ

O=C(CCl)NC1CCN(C(=O)C2CCCCC2)CC1
inactive: USP42 0.471 | USP46 0.262 | USP47 0.301 | USP48 0.136 | USP5 -0.157 | USP54 0.282 | USP7 -0.045 | USP8 0.139 | USP9X 0.243 | UniProt O00487 0.0749

O=C(CCl)Nc1cccc(NC(=O)c2ccccc2)c1
inactive: USP42 0.808 | USP46 0.291 | USP47 -0.303 | USP48 -0.0133 | USP5 0.0977 | USP54 -0.543 | USP7 0.0734 | USP8 0.244 | USP9X 0.246 | UniProt O00487 0.00956

Cl.O=C(CCl)N1CCn2ncc(O)c2C1
inactive: USP42 -0.139 | USP46 -0.686 | USP47 -0.0187 | USP48 -0.559 | USP5 0.0938 | USP54 0.44 | USP7 -0.81 | USP8 -0.577 | USP9X -0.396 | UniProt O00487 -0.395
